Compound activity: PubChem BioAssay, The Scripps Research Institute Molecular Screening Center
HTR5A ag – counter-screen for OPRM1-OPRD1 agonists: human HTR5A agonism; activation, % at 9.3 µM; HTR5A agonist assay, luminescence, cell-based; 340,000 tested, 0.61% active; P47898; AID 504692; in the data active = activation mostly above about 9.5%, no sharp cut-off; inactive = mostly below about 7.6%;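 note: 0% = cells with vehicle only and 100% = reference agonist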
Target sequence (P47898 whole entry, looked up): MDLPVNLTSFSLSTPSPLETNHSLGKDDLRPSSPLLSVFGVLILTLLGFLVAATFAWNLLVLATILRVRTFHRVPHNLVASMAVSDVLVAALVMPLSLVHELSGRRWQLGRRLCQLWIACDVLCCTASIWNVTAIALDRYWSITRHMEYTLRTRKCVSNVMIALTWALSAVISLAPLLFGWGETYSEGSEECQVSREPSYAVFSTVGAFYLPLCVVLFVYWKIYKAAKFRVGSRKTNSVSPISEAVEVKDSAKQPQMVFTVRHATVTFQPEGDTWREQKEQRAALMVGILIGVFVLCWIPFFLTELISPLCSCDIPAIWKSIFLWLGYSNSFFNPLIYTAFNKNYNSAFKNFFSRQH
HTR5A inv ag – HTR5A inverse agonism, opioid heterodimer counter-screen | AID 504634 | 340,000 tested, 0.083% active | P47898 | HTR5A cell line, luminescence | inhibition, % at 9.3 µM; in the data active = inhibition mostly above about 23%, no sharp cut-off; inactive = mostly below about 18%;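 note: 0% = cells with DMSO and 100% = no-cell wells with DMSO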
MOR-DOR inv ag – inverse agonist of human OPRM1-OPRD1 heterodimerization | P35372+P41143 | cell-based MOR-DOR heterodimer luminescence, inverse agonism | inhibition, % at 9.3 µM | 340,000 tested, 0.21% active; in the data active = inhibition above about 22%, passing the limit was not always enough;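 note: 0% = cells with DMSO and 100% = wells without cells with DMSO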
HTR2A ag – agonists of mouse serotonin 5-HT2A receptor (HTR2A). CHO-K1 mHTR2A beta-arrestin complementation, luminescence; percent of 30 µM serotonin response. P35363. activation, % at 7.6 µM. AID 624169. 360,000 tested, 0.66% active;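 active = activation above a run cutoff, the mean activation of all tested compounds plus 3 SD, cut at about 14% in these data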;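 note: 0% = plate median of compound wells and 100% = 30 µM serotonin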
MOR-DOR ag – agonists of human mu-delta opioid receptor heterodimerization; 340,000 tested, 0.3% active; P35372+P41143; cells, OPRM1-OPRD1 heterodimerization, luminescence; AID 504326; activation, % at 9.3 µM;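 note: 0% = vehicle-treated cells and 100% = reference agonist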
MOR-DOR ag conf – confirmation of human OPRM1-OPRD1 heterodimerization agonists. shares compounds with MOR-DOR ag. cells, MOR-DOR heterodimerization, luminescence complementation. activation, % at 9.3 µM. 830 tested, 45% active. AID 504904;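 note: 0% = vehicle-treated cells and 100% = reference agonist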
HTR5A ag counter – activates human HTR5A in OPRM1-OPRD1 agonist counter-screen; HTR5A agonist counterscreen, cell luminescence; 830 tested, 8% active; shares compounds with MOR-DOR ag; activation, % at 9.3 µM; AID 504905; in the data active = activation above about 17%;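 note: 0% = vehicle-treated cells and 100% = reference agonist response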
Starred values were filed as active, the others as inactive. The list is not random: actives were taken first. Their share in the collection is about 1.6%. Cut-off read from the data, not from the text of the source, unless noted: active = activation above about 18%; inactive = the rest.

Results for O=C(Nc1cc(Cl)cc(Cl)c1)c1ccno1 ?
HTR5A ag: -2; HTR5A inv ag: 9; MOR-DOR inv ag: 15; HTR2A ag: 3; MOR-DOR ag: -3

What do the screens show for `COc1cc(C(=O)N2CCCC(C)(C(=O)NS(=O)(=O)C3CC3)C2)cc(OC)c1OC` (stereo not drawn)?
HTR2A ag: 4

What do the screens show for `COc1cc2ccccc2cc1C(=O)NCC(c1cccs1)N(C)C` (stereo not drawn)?
HTR5A ag: -2; HTR5A inv ag: 5; MOR-DOR inv ag: -375; HTR2A ag: -5; MOR-DOR ag: 72*; MOR-DOR ag conf: 0; HTR5A ag counter: 6

How did CCc1nc2ccc(C(=O)Nc3ccc(OC)c(OC)c3)cn2c1N(C)Cc1nccs1 do in these assays?
HTR2A ag: 1

How did CC(=O)N(C)c1ccc(NC(=S)Nc2cccc3ccccc23)cc1 do in these assays?
HTR5A ag: 14*; HTR5A inv ag: -24; MOR-DOR inv ag: -36; HTR2A ag: 7; MOR-DOR ag: 7

What do the screens show for `COc1ccc(-n2c(=S)[nH]c3cc(C(=O)NCc4ccco4)ccc3c2=O)cc1OC`?
HTR5A ag: 2; HTR5A inv ag: 16; MOR-DOR inv ag: 24; HTR2A ag: -3; MOR-DOR ag: -6

What do the screens show for `CC1(C(=O)Nc2cccc3cccnc23)CCN1C(=O)CC1CC1` (stereo not drawn)?
HTR2A ag: -2

Results for C=CC[C@@H](CC(=O)N(CCO)Cc1ccccc1)C(=O)N[C@@H](COC(=O)[C@H](CC=C)CC(=O)OC(C)(C)C)Cc1c[nH]c2ccccc12 ?
HTR5A ag: 4; HTR5A inv ag: 12; MOR-DOR inv ag: -149; HTR2A ag: -8; MOR-DOR ag: 26*; MOR-DOR ag conf: 17; HTR5A ag counter: 4

Results for CCC1(c2ccccc2)NC(=O)N(Cc2cccc([N+](=O)[O-])c2)C1=O (stereo not drawn) ?
HTR5A ag: -2; HTR5A inv ag: 17; MOR-DOR inv ag: -5; HTR2A ag: 0; MOR-DOR ag: 1

How did CC(CCc1ccccc1)NC(=O)c1ccc(NC(=O)c2ccccc2)cc1 (stereo not drawn) do in these assays?
HTR5A ag: 2; HTR5A inv ag: -4; MOR-DOR inv ag: -181; HTR2A ag: 1; MOR-DOR ag: 26*; MOR-DOR ag conf: 7; HTR5A ag counter: 2

Results for CC(C)C1CC(CCNCc2ccc(N(C)C)cc2)(c2ccccc2)CCO1 (stereo not drawn) ?
HTR5A ag: 7; HTR5A inv ag: -20; MOR-DOR inv ag: -113; HTR2A ag: -4; MOR-DOR ag: 21*; MOR-DOR ag conf: 25*; HTR5A ag counter: -1

Results for CC[N+](CC)=N/N=C1\C=CC[N+]([O-])=C1 ?
HTR2A ag: 4

What do the screens show for `COc1cc(OC)cc(C(=O)Nc2nc3ccc(S(C)(=O)=O)cc3s2)c1`?
HTR5A ag: -1; HTR5A inv ag: 4; MOR-DOR inv ag: -12; HTR2A ag: -1; MOR-DOR ag: 2

Results for COC(=O)CC1(C(=O)OC)Oc2ccc(Br)cc2C(=O)N1c1ccc(Br)cc1Cl (stereo not drawn) ?
HTR5A ag: -3; HTR5A inv ag: 0; MOR-DOR inv ag: -244; HTR2A ag: -1; MOR-DOR ag: 46*; MOR-DOR ag conf: 2; HTR5A ag counter: 8

How did COC(=O)CNc1nc(-c2cccnc2)nc2ccccc12 do in these assays?
HTR5A ag: 1; HTR5A inv ag: -27; MOR-DOR inv ag: 9; HTR2A ag: 1; MOR-DOR ag: -2

How did CCOC(=O)CSc1[nH]c(=O)cc(C)c1C#N do in these assays?
HTR5A ag: -3; HTR5A inv ag: -15; MOR-DOR inv ag: 8; HTR2A ag: 6; MOR-DOR ag: -1

Results for CCCC(C)C(=O)Nc1ncc(S(=O)(=O)c2ccc([N+](=O)[O-])cc2)s1 (stereo not drawn) ?
HTR5A ag: 7; HTR5A inv ag: -12; MOR-DOR inv ag: -112; HTR2A ag: 9; MOR-DOR ag: 21*; MOR-DOR ag conf: -2; HTR5A ag counter: 2

Results for Nc1nc(SCC(=O)Nc2ccccc2)nc2nc3c(cc12)CCCC3 ?
HTR5A ag: 9; HTR5A inv ag: -52; MOR-DOR inv ag: -194; HTR2A ag: 6; MOR-DOR ag: 35*; MOR-DOR ag conf: 7; HTR5A ag counter: 5
